Screens: PubChem BioAssay, National Center for Advancing Translational Sciences (NCATS)
Sampled rows, rich in hits. Any-hit rate of the full collection: about 12%.
HP1b binding inh: blocks HP1-beta chromodomain binding to methylated histone tails | AID 540317 | P83916 | Potency, µM (highest dose often 114 µM), for the others: at the top dose activity change, negative = inhibition, actives largely listed as inhibitors | AlphaScreen HP1-beta / biotin-H3K9me3 peptide binding | 390,000 tested, 0.56% active; note: nearly all actives have a fitted effect of over 70% in size
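HP1-beta protein (50 nM final) preincubated 30 min at room temperature with biotinylated H3(1-18)K9me3 peptide (50 nM) in PBS pH 7.4, 0.01% Tween-20, then compound added for 30 min. AlphaScreen streptavidin donor/nickel chelate acceptor beads (10 ug/mL final), 30 min dark, luminescence read.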
L3MBTL1 block: inhibitors of human L3MBTL1; AlphaScreen L3MBTL1–H3K9me1 peptide binding; Potency, µM (highest dose often 57.1 µM), without a hit: at the top dose activity, negative = inhibition, actives largely listed as inhibitors; 230,000 tested, 0.66% active; AID 485360; note: % is set by controls: 0 for no effect and ±100 for the full control effect; nearly all actives have a fitted effect of over 60% in size
Target sequence (Q9Y468 whole entry, looked up): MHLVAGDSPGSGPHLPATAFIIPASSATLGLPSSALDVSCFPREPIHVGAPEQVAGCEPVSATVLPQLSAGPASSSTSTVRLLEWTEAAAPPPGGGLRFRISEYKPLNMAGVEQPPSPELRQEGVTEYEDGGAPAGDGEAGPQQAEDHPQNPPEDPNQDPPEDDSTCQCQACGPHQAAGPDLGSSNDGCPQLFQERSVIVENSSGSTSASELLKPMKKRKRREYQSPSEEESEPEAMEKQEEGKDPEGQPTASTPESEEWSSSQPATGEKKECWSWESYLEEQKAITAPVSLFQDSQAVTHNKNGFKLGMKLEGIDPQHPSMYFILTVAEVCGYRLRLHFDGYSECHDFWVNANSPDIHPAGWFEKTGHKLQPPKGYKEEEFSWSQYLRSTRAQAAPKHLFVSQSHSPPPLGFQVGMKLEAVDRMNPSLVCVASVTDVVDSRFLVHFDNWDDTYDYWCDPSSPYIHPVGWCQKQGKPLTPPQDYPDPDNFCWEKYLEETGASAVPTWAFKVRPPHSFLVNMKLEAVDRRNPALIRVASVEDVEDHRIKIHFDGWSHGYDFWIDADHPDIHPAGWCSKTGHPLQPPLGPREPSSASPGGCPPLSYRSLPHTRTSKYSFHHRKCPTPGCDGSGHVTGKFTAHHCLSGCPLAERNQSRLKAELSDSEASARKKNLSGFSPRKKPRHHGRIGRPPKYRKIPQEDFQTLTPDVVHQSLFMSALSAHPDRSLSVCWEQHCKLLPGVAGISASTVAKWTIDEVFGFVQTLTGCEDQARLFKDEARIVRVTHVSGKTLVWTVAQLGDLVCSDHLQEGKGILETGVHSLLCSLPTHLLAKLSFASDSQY
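L3MBTL1 50 nM + b-AHA-H3(1-15)K9me1 75 nM, 30 min RT; compound added, 30 min RT; streptavidin donor/Ni-chelate acceptor beads 10 ug/mL each final, 30 min RT dark; AlphaScreen read.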
JMJD2A Tudor inh: inhibitors of human JMJD2A Tudor domain; O75164; AlphaScreen JMJD2A-Tudor / H3K4me3 peptide binding; Potency, µM (titrated, usually from 114 µM), without a hit: at the highest dose activity change, negative = inhibition, actives largely listed as inhibitors; 390,000 tested, 4.4% active; note: % is set by controls: 0 for no effect and ±100 for the full control effect; nearly all actives have a fitted effect of over 50% in size
G9a block: G9a (human) methyltransferase inhibition; 350,000 tested, 8.8% active; G9a H3K9 monomethylation, AlphaScreen, 2 h; Q96KQ7; Potency, µM (highest dose often 102 µM), for inactives: at the highest dose activity, negative = inhibition, usual class: inhibitors; note: % is set by controls: 0 for no effect and ±100 for the full control effect; nearly all actives have a fitted effect of over 75% in size
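Signal arises when biotinylated H3K9 peptide, once monomethylated, bridges streptavidin donor and antibody-captured acceptor beads. Enzyme at 20 nM was preincubated 15 min with test compounds; peptide 500 nM and SAM 20 uM then reacted for 2 h.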
Sfp PPTase inh: Sfp phosphopantetheinyl transferase inhibition; Biochemical Sfp PPTase activity, qHTS; Potency, µM, inactives show largest response in the series, negative = inhibition, actives largely listed as inhibitors; 310,000 tested, 3.5% active;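 note: the enzyme is Sfp with the accession as filed and its product quenches rhodamine fluorescence; 0% = enzyme reaction without inhibitor and -100% = no enzyme wells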
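Step 1, compound plus 15 nM Sfp-PPTase, 15 min, room temperature. Step 2, add rhodamine-CoA (5 uM) and BHQ-2-YbbR (12.5 uM). Step 3, read 525/598 nm fluorescence at 0 and 30 min.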
BAZ2B inh: blocks human BAZ2B | 360,000 tested, 4.4% active | AlphaScreen BAZ2B-H3K14Ac peptide displacement | Potency, µM (top dose mostly 114 µM), for inactives: top-dose activity change, negative = inhibition, actives largely listed as inhibitors | Q9UIF8; note: % is set by controls: 0 for no effect and ±100 for the full control effect; nearly all actives have a fitted effect of over 60% in size
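BAZ2B (50 nM) with biotin-H3(5-23)K14Ac peptide (50 nM) in PBS pH 7.4, 0.01% Tween-20, preformed 30 min, then compound 30 min at room temperature; top concentration 110uM. AlphaScreen streptavidin donor/nickel chelate acceptor beads (10 ug/mL final), 20 min dark, signal read.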
* = called active by the depositor; ? = inconclusive; . = not tested or not shown; [ ] = dose if it differs, or a comment. Calls come from the whole dose curve; as a rule, active = well fitted curve in the direction sought with a large enough effect; inconclusive = small, poorly fitted or top-dose-only effect, or another doubt; inactive = no such curve, though single readings can be large; an effect the other way counts as inactive or inconclusive. Potency is the fitted concentration of half-maximal effect.

SMILES	HP1b binding inh	L3MBTL1 block	JMJD2A Tudor inh	G9a block	Sfp PPTase inh	BAZ2B inh
CC(COc1ccc(/C=C/c2ccccc2)cc1)[N+](C)(C)C (stereo unspecified)	26.7%	-2.4%	-25.2%	3.98µM*	.	3.9%
CCn1cc(S(=O)(=O)c2cccc(C)c2)c(=O)c2cc(F)c(N3CCCCC3C)cc21 (stereo unspecified)	38.9%	.	-9.6%	1.8%[59 µM]	.	0.3%
CC1=C(C(=O)N2CCOCC2)C(c2ccc(C)cc2)NC(=S)N1 (stereo unspecified)	31.9%	1.5%	-16.0%	39.8µM*	50.1µM*	-2.2%
CCc1n(CC(O)COCc2ccccc2)c2ccccc2[n+]1C (stereo unspecified)	23.8%	.	?	44.7µM*	-4.2%	?
O=C1/C(=C/c2ccncc2)SC(=S)N1C1CCCCC1	2.1%	2.1%	-18.3%	-0.9%[59 µM]	0.9%	-28.5%
COc1cccc(CC(=O)Nc2c(C(=O)N3CCN(c4ccccc4)CC3)oc3ccccc23)c1	6.6%	.	-11.9%	-8.6%[59 µM]	.	0.2%
Cc1[nH]c2ccc(C(=O)NCCN3CCCCCC3)cc2c1C	2.4%[57 µM]	.	?	50.1µM*	-10.4%	-29.9%[57.1 µM]
CC1CCCCN1CC(=O)Nc1ccccc1Sc1ccccc1 (stereo unspecified)	99.6%	24.1%	51.0%	36.6%[59 µM]	3.7%	29.7%
O=C(CSc1n[nH]c(-c2ccccc2)n1)Nc1ccc(Br)cn1	36.7%	31.5%	-9.0%	?	16.3%	2.3%
CCC(c1nnnn1CC1CCCO1)N(CCN1CCOCC1)Cc1cc2cc(C)ccc2[nH]c1=O (stereo unspecified)	24.6%	14.2%	-8.2%	32.1%[12.7 µM]	44.7µM*	13.6%
COc1cc(C(=O)Oc2c(OC)cc(C(=S)N3CCOCC3)cc2OC)cc(OC)c1OC	21.3%	-4.2%	-28.2%	?	9.5%	-32.6%
Cc1ccc(NC(=O)CSc2nc(-c3ccco3)nc3cc(=O)[nH]n23)cc1	8.0%	.	-26.3%	8.7%[59 µM]	.	-37.1%
Cc1ccc(O)c(N=Cc2ccc(C)s2)c1	41.6%	3.2%	-6.2%	-50.1%[59 µM]	56.2µM*	-29.1%
Cc1nc(CCNC(=O)CC2C(=O)NCCN2Cc2ccc(F)cc2)sc1C (stereo unspecified)	24.7%	1.4%	-16.0%	56.2µM*	31.6µM*	-1.5%
CCOc1ccc(NC(=O)CN(C)C(=O)c2ccncc2)cc1OCC	45.6%	.	-4.8%	39.8µM*	?	-34.7%
O=C(Nc1ccc(-c2n[nH]c(=S)o2)cc1)c1ccccc1	44.8%	.	?	31.6µM*	-14.7%	-13.1%
COC(=O)c1c(C)[nH]c(C)c1-c1cccc([N+](=O)[O-])c1	-17.2%	.	-33.6%	56.2µM*	9.1%	?
CCCC(=O)C1=C(c2ccccc2)C(C#N)(C#N)C(C#N)=C1N	-18.8%	-11.2%	?	25.1µM*	28.2µM*	50.1µM*
COc1ccc(/C(C)=N/NC(=O)c2nnn(-c3nonc3N)c2CN(C)c2ccccc2)cc1	33.7%	.	3.1%	18.3%	18.0%	-3.6%
CC(=O)c1cc(-c2ccc(F)cc2)n(CCC(=O)NC(C)(C)C)c1C	4.5%	6.5%	-27.6%	-8.7%	16.7%	50.1µM*
COc1cc(OC)c2c(c1Cl)O[C@@]1(C2=O)[C@H](C)CC(=O)C[C@@H]1OC	.	.	.	19.6%[21.5 µM]	20.8%	.
COc1ccccc1OCCNc1nc2c(c(=O)n(C)c(=O)n2C)n1C	-20.8%	2.2%	22.4µM*	18.6%[59 µM]	15.6%	11.8%
COc1ccc(N2CCN(CC(O)COc3ccccc3C(C)(C)C)CC2)cc1 (stereo unspecified)	20µM*	.	22.4µM*	11.2µM*	.	31.6µM*
COc1ccc(-c2nnc(SCC(=O)NC3CCCC3)nc2-c2ccc(OC)c(OC)c2)cc1OC	31.7%	.	-6.7%	-1.3%[59 µM]	.	1.9%
CCCOc1ccc(CNC(=O)c2cc3oc4ccccc4c3n2C)cc1	41.3%	.	-1.5%	17.4%[59 µM]	.	-19.9%
SMILES	HP1b binding inh	L3MBTL1 block	JMJD2A Tudor inh	G9a block	Sfp PPTase inh	BAZ2B inh
COc1ccc(Cc2cc(NCc3ccccc3)c3ncn(C(C)C)c3c2)cc1	-36.3%	?	39.8µM*	.	.	.
CCNC(=O)NC(=O)CSc1cccc(C(F)(F)F)c1	25.3%	2.5%	-6.4%	-4.0%[59 µM]	6.1%	1.1%
O=C(Oc1ccc(Br)cc1C(=S)N1CCOCC1)c1ccccc1	-14.6%	.	-20.1%	44.7µM*	-25.0%	10.2%
CC(C(=O)Nc1ccc(S(=O)(=O)N2CCCC2)cc1)N(C)CC(=O)Nc1cccc(F)c1 (stereo unspecified)	19.7%	5.6%	-5.9%	.	.	.
Cc1cccc(C)c1N=Nc1c(C)cc(O)cc1C	?	-27.5%	20µM*	35.5µM*	5.6%	17.8µM*
COC(=O)c1ccc(Sc2ccc(C)cc2)c(N)c1	41.2%	36.4%	63.5%	-39.2%[12.7 µM]	50.1µM*	53.7%
CCOc1cc(CN2CCCCC2)ccc1OC	9.6%	-10.4%[11.4 µM]	-14.4%	-5.0%[59 µM]	7.0%	3.6%
COc1ccc(/C=N/N2CCN(C3c4ccccc4-c4ccccc43)CC2)cc1OC	8.8%	-7.7%	-21.8%	7.6%[59 µM]	-0.2%	-34.5%
O=C(NCc1ccc2c(c1)CCO2)Nc1ccccc1	38.2%	11.7%	-7.0%	.	0.7%	3.9%
Cc1cc(C)c2nc(N3C(=O)C(O)=C(C(=O)c4ccco4)C3c3ccco3)sc2c1 (stereo unspecified)	-21.2%	.	50.1µM*	?	-10.9%	44.7µM*
O=C(c1ccc(-c2ccc([N+](=O)[O-])cc2)o1)N1CCCC(C(F)(F)F)C1 (stereo unspecified)	?	-16.2%	?	14.1µM*	.	?
COc1cc(C2NC(C(=O)O)CS2)ccc1OCc1ccccc1C#N (stereo unspecified)	.	16.3%[11.4 µM]	.	20µM*	17.8µM*	-2.8%
O=C(CNC(=O)c1ccccc1Cl)OC(C(=O)Nc1cc(C(F)(F)F)ccc1Cl)c1ccccc1 (stereo unspecified)	.	.	-21.2%	.	.	.
COC(=O)C(C)N1C(=O)S/C(=C/c2cc(C)n(-c3ccccn3)c2C)C1=O (stereo unspecified)	20.1%	.	-28.2%	?	1.8%	?
Cc1ccc(C2(c3ccccc3)NC(=O)N(CC(=O)NC3CCCCC3)C2=O)cc1C (stereo unspecified)	16.9%	1.0%	-16.6%	14.1µM*	.	-3.1%
COc1ccc(COc2cc(-c3cccc(OC)c3)nc3ccc(NC(=O)c4ccc(OC)cc4)cc23)cc1	36.1%	-4.9%	-12.9%	-2.1%[59 µM]	13.6%	-4.1%
Cc1ccc(S(=O)(=O)N2CCOCC2)cc1-c1n[nH]c(=S)n1-c1ccccc1	36.8%	-3.0%	6.31µM*	-7.5%[12.7 µM]	.	10.1%
CC(Sc1ccsc1[N+](=O)[O-])C(=O)NCCc1ccc(Cl)cc1 (stereo unspecified)	11.4%	.	-28.7%	6.1%[59 µM]	5.3%	-6.6%
Cc1ccc(NC(=O)c2cncc(Br)c2)cc1S(=O)(=O)N(C)C	?	4.1%	12.6µM*	13.1%	-21.8%	3.2%
COc1ccc(OC)c(C(=O)CSc2nc3ncccc3[nH]2)c1	10.5%	0.4%	3.9%[57.1 µM]	50.1µM*	-12.8%	-33.5%
